D1 antag: Antagonist of Human D 1 Dopamine Receptor: qHTS; D(1A) dopamine receptor (Homo sapiens), P21728; HEK293 TREx D1 cells, calcium flux, dopamine EC80; stronger effect = lower value; activity change, negative = inhibition, % at 10 µM; actives 3.2% (n = 360,000); AID 504652, 2011; in the data active = activity change below about -30%; note: % is set by controls: 0 for no effect and ±100 for the full control effect
Target sequence (P21728 whole entry, looked up): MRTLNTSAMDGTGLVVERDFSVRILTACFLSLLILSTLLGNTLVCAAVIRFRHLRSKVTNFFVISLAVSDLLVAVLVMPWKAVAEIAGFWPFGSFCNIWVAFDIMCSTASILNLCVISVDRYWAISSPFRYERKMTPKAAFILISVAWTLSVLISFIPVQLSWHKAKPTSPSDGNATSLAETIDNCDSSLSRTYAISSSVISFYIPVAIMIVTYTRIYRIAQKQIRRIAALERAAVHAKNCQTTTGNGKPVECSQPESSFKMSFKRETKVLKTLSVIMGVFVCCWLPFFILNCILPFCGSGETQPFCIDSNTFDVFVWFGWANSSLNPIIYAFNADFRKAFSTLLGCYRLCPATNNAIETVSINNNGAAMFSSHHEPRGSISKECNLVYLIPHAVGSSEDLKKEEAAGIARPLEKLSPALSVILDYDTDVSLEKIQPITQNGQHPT
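Cells carrying a force-coupled, tetracycline-inducible human D1 receptor report calcium flux. Each well gets a 10 s baseline, compound with 180 s monitoring, then an EC80 dopamine stimulus with a second 180 s kinetic read.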
D1 potentiator: Potentiators of Human D1 Dopamine Receptor: qHTS | D(1A) dopamine receptor (Homo sapiens), P21728 | HEK293 TREx D1 cells, calcium flux, dopamine EC20 potentiation | potentiation, % at 10 µM | actives 0.036% (n = 360,000) | AID 504651, 2011; in the data active = potentiation above about 30%; note: 0% is about no effect
TRHR agonist: qHTS for Small Molecule Agonists and Allosteric Enhancers of Human TRH Receptor: Primary Screen for Agonists; AID 493084, 2011; TRHR cells, calcium flux fluo-8, FDSS agonist mode; actives 0.18% (n = 360,000); activation, % at 2 µM; note: 0% is about no effect
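TRHR-expressing cells loaded with fluo-8 calcium dye; 23 nL library compound pin-transferred, kinetic FDSS fluorescence (Ex 480/Em 530) recorded about 180 s for agonist-induced calcium release, before a 10 nM TRH EC20 addition for potentiator mode.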
D1 agonist: Allosteric Agonists of the Human D1 Dopamine Receptor: qHTS; actives 1% (n = 360,000); activation, % at 2 µM; AID 504660, 2011; D(1A) dopamine receptor (Homo sapiens), P21728; HEK293 T-REx D1 cells, calcium flux, agonist mode; note: 0% is about no effect
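Agonism was scored from calcium flux recorded over 180 s (1 read/s) after pintool compound addition, following a 10-cycle baseline. Cells were inducible force-coupled HEK293 TREx D1, plated overnight at 30 C and loaded with no-wash calcium dye.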
TRHR PAM: qHTS for Small Molecule Agonists and Allosteric Enhancers of Human TRH Receptor: Primary Screen for Enhancers; Thyrotropin-releasing hormone receptor (Homo sapiens), P34981; TRHR cells, fluo-8 calcium fluorescence, EC20 TRH enhancement; enhancement, % at 2 µM; actives 0.66% (n = 360,000); AID 493056, 2011; in the data active = enhancement above about 30%; note: 0% is about no effect
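Enhancer read-out: after compound pinning and an initial kinetic agonist-mode read, an EC20 of TRH (10 nM final) was injected and fluo-8 calcium signal (Ex 480/Em 530) followed at 1 s/cycle for 100 cycles in TRHR-expressing cells.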
An asterisk follows results filed as active; · = no result given. Rows were chosen to be rich in hits. Some 4.6% of all compounds tested hit in one or more screens of this group. Cut-off read from the data, not from the text of the source, unless noted: active = activation above about 30%; inactive = the rest.

SMILES	D1 antag	D1 potentiator	TRHR agonist	D1 agonist	TRHR PAM
CNC(=O)c1ccc2c(c1)nnn2C	-87*	-8	1	1	-17
Cc1nc2ccccc2n1-c1ccccc1	-25	-5	0	2	0
Cc1nc2ccc(S(=O)(=O)NCC(=O)N3CCCCC3)cc2s1	-1	-3	0	1	0
Cc1ccccc1-c1ccc(C=Nc2c(C)n(C)n(-c3ccccc3)c2=O)o1	4	-7	-1	2	-9
O=C(NCC1CCCO1)c1cc(NS(=O)(=O)c2cccs2)cc(NS(=O)(=O)c2cccs2)c1 (stereo unspecified)	-2	-3	0	-1	-9
CC(O)CN(C)CC/C=C1/c2ccccc2CSc2ccccc21 (stereo unspecified)	-72*	-11	2	30*	-1
COc1ccccc1-c1nc(NC(C)=O)n[nH]1	1	1	0	1	0
CCCCNC(=O)c1cc2c(=O)n3cccc(C)c3nc2n1C	9	-8	0	1	-1
O=C1Nc2ncccc2OC1CCCl (stereo unspecified)	-8	0	0	-1	-4
Cc1ccc(S(=O)(=O)N(C)C)cc1NC(=O)COC(=O)c1ccc2ccccc2n1	-55*	1	0	0	6
CCOC(=O)CSC1=N/C(=C\c2cccnc2)C(=O)N1c1ccc(OC)cc1	-7	-15	2	1	2
Cc1ccc(C(=O)CSC2=C(C#N)C(c3ccco3)CC(=O)N2)c(C)c1 (stereo unspecified)	-58*	-6	9	63*	-1
CS(=O)(=O)Nc1ccccc1C(=O)Nc1cccc(Cl)c1	-33*	-1	3	38*	-2
c1ccc(-c2cnn3c(-c4ccccc4)c(-c4ccccc4)nc3n2)cc1	-48*	-13	173*	475*	23
CC(=O)Nc1cc[n+](CC(=O)c2ccc(Cl)cc2)cc1	-33*	1	1	2	1
CCc1ccc2oc(=O)cc(CN3CCN(CCO)CC3)c2c1	-50*	-1	1	5	5
COc1ccc(-n2nc(C(=O)Nc3cccc(C)n3)c3c4ccccc4n(C)c3c2=O)cc1Cl	-8	1	0	1	7
CCOC(=O)C1=C(COC(=O)/C=C/c2ccc(OC)c(OC)c2)NC(=O)NC1C (stereo unspecified)	3	2	-1	2	-2
Nc1ccc(C(=O)N2CCN(S(=O)(=O)c3ccc(Br)cc3)CC2)cc1[N+](=O)[O-]	-49*	-4	0	5	2
O=C(O)CCC(=O)N1N=C(c2ccccc2)CC1c1ccc2nccnc2c1 (stereo unspecified)	8	-4	1	1	-4
COc1c(NC(C)=O)c2ccccc2c2ccccc12	1	-5	0	-1	38*
Cc1ccc(NC(=O)CSc2nc3n[nH]c(C)c3c(=N)n2-c2cccc(C)c2)cc1	-3	-1	-1	1	1
OCCNCC(O)CN1c2ccccc2Sc2ccccc21 (stereo unspecified)	-31*	-11	2	7	-3
CCCNC(=O)c1ccc(N2CCC3(CC2)CC(c2cccc(Br)c2)=NO3)c([N+](=O)[O-])c1	-44*	-6	0	1	9
Cc1ccc(Oc2ccc(NC(=O)C3=CC=CN4CCS(=O)(=O)N=C34)cc2)cc1	2	-9	0	32*	-9
SMILES	D1 antag	D1 potentiator	TRHR agonist	D1 agonist	TRHR PAM
C#CCn1c(-c2cccs2)nc2ccccc21	23	-5	1	2	32*
CC(C)c1ccc(OCc2ccc(C(=O)O)o2)cc1	4	-6	0	5	-2
C=CCSc1nc(N)c(C#N)c(-c2ccc(C)cc2)c1C#N	-4	-5	0	2	38*
COC(=O)c1cc(NC(=O)CSc2nncn2C)cc(C(=O)OC)c1	0	1	2	2	-3
O=C(NNC(=O)c1ccc(=O)[nH]c1)c1ccc(NS(=O)(=O)c2cccs2)cc1	36	2	0	2	-6
CC(C)c1c(C(=O)N/N=C/c2cccs2)nnn1-c1nonc1N	24	0	0	22	-2
CCc1c(-c2ccccc2)nc2nc(C)c(C)nn12	-27	-2	0	0	37*
COc1ccc(OC)c2sc(N3CCN(C(=O)C4CC4)CC3)nc12	·	2	0	-2	2
Cc1cc(=O)oc2cc(OCCc3ccccc3)ccc12	10	-15	0	4	-4
CC(=O)Nc1ccc(S(=O)(=O)Oc2ccc(C(=S)N3CCC(O)CC3)cc2)cc1	-9	-5	0	6	3
NC(=O)/C(N=Nc1ccccc1)=N/Nc1ccccc1	-55*	-13	0	1	-2
O=C(NNC(=O)c1ccccc1[N+](=O)[O-])c1ccc(NC(=O)c2ccccc2)cc1	-38*	-21	6	4	-2
Nc1o[nH]c(=O)c1Cc1ccccc1	4	-2	-1	2	8
CC(C)c1nnc(SCC(=O)NC(C)(C)C)n1C	-3	2	1	2	-1
CCC(=O)N1c2ccc(S(=O)(=O)NCc3ccc(F)cc3)cc2CC1C (stereo unspecified)	-33*	-1	-1	14	-9
CC(=O)c1ccc(NC(=O)Nc2ccc(Cl)cc2)cc1	-35*	-5	-1	30	-4
CCOC(=O)N1CCc2c(sc3c2c(=O)n(-c2ccc(Cl)cc2)c(=O)n3CC(=O)c2ccc(F)cc2)C1	-31*	-4	5	22	5
COC(CNC(=O)c1ccc(N2CCC3(CC2)OCCO3)c([N+](=O)[O-])c1)OC	7	0	0	2	3
CN1CCN(C(=O)C2=C[C@@H](C3CC3)C[C@@H](OCc3ccc(CO)cc3)O2)CC1	12	3	0	-4	31*
CCN1CCOC(=O)C1CC(=O)Nc1cc(Cl)ccc1OC (stereo unspecified)	1	2	1	-1	0
CC(=O)c1c(C)[nH]c(C(=O)OCC(=O)c2ccc(C)s2)c1C	-11	-7	0	4	19
CN(C(=O)CC1C(=O)NCCN1Cc1ccc(F)cc1)C1CCOCC1 (stereo unspecified)	-16	-3	1	4	3
COCCNC(=O)C1CCC(CNS(=O)(=O)c2c(C)cc(C)cc2C)CC1 (stereo unspecified)	2	-8	-1	8	-2

Assay outcomes as filed in PubChem BioAssay.
